Source: PubChem BioAssay AID2241 (Broad Institute, 2010)
The campaign covered roughly 21,000 compounds. About 110 (0.52%) were called active. The full list was thinned out, with actives kept by preference. Unmarked numbers belong to inactive results.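 How the source made its calls: active means most replicate scores above 10, or exactly half above 10 with mean activity above 10; inconclusive means mean activity below 10 while half the replicates exceed 10; inactive means most replicate scores below 10.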

Assay: caspase activation in A1-primed MEFs – cell-based, CaspaseGlo luminescence, A1 inhibitor project, primary screen (AID 2241);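 further: effector caspase 3 and 7 activity cleaving a DEVD luciferin substrate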
Details: MEF A1-2A-BIM cells, caspase-Glo luminescence, 3 h; stronger effect = higher value; percent of clofoctol signal, DMSO as zero; concentration not given here
With `COc1ccc(OC(=O)c2csc(Cc3c(Cl)cccc3Cl)n2)cc1` the caspase activation was 1.94%. In the case of `CCN1C(=O)c2ccccc2Sc2ccc(NC(=O)N3CCc4ccccc43)cc21`, the caspase activation was -0.754%. For `Cc1ccc(NC2=CC(=O)NC2)cc1`, the caspase activation was 1.28%. In the case of `CC(=O)Oc1ccc(C2OCC3C(C)C=C(C)C2C3C)cc1` (stereo not drawn), the caspase activation was 0.946%. With `O=C(COc1cccc(NC(=O)c2ccccc2)c1)NCCOc1ccccc1` the caspase activation was -0.0599%. Work on `c1ccc(CSc2ccc(-c3ccncc3)nn2)cc1` yielded a caspase activation of 0.0365%. With `COc1ccc(CCn2c(C)nc(=O)c(-c3ccccc3)c2C)cc1OC` the caspase activation was 0.553%. Work on `Cc1ccc(Nc2nc(C)cc(C)c2C(N)=O)cc1` yielded a caspase activation of 0.407%. `O=C1CC(c2ccccc2)C(=O)N1c1ccc(F)cc1` (stereo not drawn) gave a caspase activation of 0.129%. For `Cc1nn(C)cc1C(=O)c1ccccc1`, the caspase activation was 0.635%. `CCCCn1c2nc3ccccc3nc2c2c(N)ncnc21` gave a caspase activation of -0.174%. Molecule `CCC(=O)Nc1ccccc1C(=O)Nc1ccccc1` has a caspase activation of 0.303%. With `O=C(CNC(=S)N(Cc1ccccc1)Cc1ccccc1F)N1CCCC1` the caspase activation was 0.68%. `C[C@H](CO)N1C[C@H](C)[C@@H](CN(C)Cc2ccccc2)Oc2ccc(NC(=O)Nc3ccc4c(c3)OCO4)cc2C1=O` showed a caspase activation of 0.17%. For `CCOC(=O)c1cn(CC)c2cc(F)c(F)cc2c1=O`, the caspase activation was 0.158%. `CC(=O)Oc1ccc2occ(C(=O)c3cc4ccccc4o3)c2c1` gave a caspase activation of -5.48%. With `Cc1cc(C)n(CCc2nc3c4ccccc4n(Cc4ccc(Cl)cc4)c(=O)n3n2)n1` the caspase activation was -0.449%. Molecule `CC(C)NC(=O)N(C)C[C@H]1Oc2ccc(N(C)C)cc2C(=O)N([C@@H](C)CO)C[C@H]1C` has a caspase activation of 0.193%. Work on `CC(=O)N1[C@@H](c2ccc(C)cc2)SC(C)(C)[C@@H]1C(=O)O` yielded a caspase activation of -0.0443%. With `CC(=C\c1ccccc1)/C(C)=N/O` the caspase activation was 0.142%. `CCCOc1ccc(Oc2nc(N(C)C)nc(N(C)C)n2)nn1` showed a caspase activation of 0.458%. Work on `Fc1cc(F)cc(NC(=S)NCCN(C2CCCCC2)C2CCCC2)c1` yielded a caspase activation of -0.0874%. For `CC(C)(C)c1ccc(/C=C/C(=O)NC2CCS(=O)(=O)C2)cc1` (stereo not drawn), the caspase activation was -0.861%. With `CN(c1ncnc2c1cnn2-c1ccc(Cl)cc1)C1CCCCC1` the caspase activation was -2.01%. With `COc1cc2c(cc1OC)C1CN3CCc4cc(OC)c(OC)cc4C3CN1CC2` (stereo not drawn) the caspase activation was -0.199%. With `Cc1ccc(C23CC4CC(CC(CN)(C4)C2)C3)cc1C` the caspase activation was 4.34%. For `CCSc1ccc2nnc(CCNC(=O)c3ccccc3)n2n1`, the caspase activation was 0.0984%. `CC(=O)Nc1ccc(N=Cc2ccc(N3CCOCC3)cc2)cc1` showed a caspase activation of -0.682%. `COc1ccc(N/C(N)=N/c2nc(CSc3nc4ccccc4s3)cc(=O)[nH]2)cc1` gave a caspase activation of -0.646%. In the case of `O=C(Nc1ccc(Cl)cc1)Nc1ccc(N2CCN(c3ncccc3C(F)(F)F)CC2)nc1`, the caspase activation was -0.335%. With `CC[C@H]1CN2CCc3cc(OC)c(OC)cc3[C@@H]2C[C@@H]1C[C@H]1NCCc2cc(OC)c(OC)cc21` the caspase activation was 18.2% (active). For `Cc1ccc(C(=O)NC(NCc2ccco2)(C(F)(F)F)C(F)(F)F)cc1`, the caspase activation was -0.256%. `O=c1c2c3c(sc2[nH]c(=S)n1Cc1ccccc1)CCCCC3` gave a caspase activation of -0.256%. Work on `CCc1ccc(NC(=O)CN(C)S(=O)(=O)c2cc(Br)cnc2N)cc1` yielded a caspase activation of -0.325%. For `C[C@@H]1CN([C@H](C)CO)C(=O)c2cc(NS(=O)(=O)c3ccc(F)cc3)ccc2O[C@H]1CN(C)Cc1ccncc1`, the caspase activation was 0.648%. Work on `CCn1c(=O)c2c(n3c(SCC(N)=O)nnc13)-c1ccccc1CC21CCCCC1` yielded a caspase activation of 1.18%. `Cc1cccc(NC(=O)C2C3CC/C=C\CCC32)c1` (stereo not drawn) gave a caspase activation of 1.35%. In the case of `Cc1noc(C)c1NC(=O)N(C)C[C@H]1Oc2ccc(NS(=O)(=O)c3ccc(F)cc3)cc2C(=O)N([C@@H](C)CO)C[C@H]1C`, the caspase activation was 0.124%. With `O=c1c2ccccc2nc(SCc2ccc(F)cc2)n1-c1ccccc1` the caspase activation was -0.926%. Work on `COc1ccc(CN(C)C[C@@H]2Oc3ccc(NC(=O)NC(C)C)cc3C(=O)N([C@@H](C)CO)C[C@H]2C)cc1` yielded a caspase activation of -0.804%. With `O=c1oc2ccccc2cc1-c1ccc(Cl)cc1` the caspase activation was -4.58%. Molecule `O=C(NCc1ccc2c(c1)OCO2)C12CC3CC(CC(C3)C1)C2` has a caspase activation of 0.545%. Work on `CN(C)c1ccc(/C=C(\C#N)S(=O)(=O)c2ccccc2)cc1C#N` yielded a caspase activation of 0.997%. `Oc1c(Cl)cc(Cl)cc1C1Nc2cc(C(F)(F)F)ccc2-n2cccc21` (stereo not drawn) showed a caspase activation of -0.566%. In the case of `Cc1ccc(S(=O)(=O)Nc2ccc3c(c2)C(=O)N([C@@H](C)CO)C[C@@H](C)[C@@H](CN(C)Cc2ccncc2)O3)cc1`, the caspase activation was 0.309%. For `Cc1ccc(-n2c(C)nc3sc4c(c3c2=O)CCC4)cc1`, the caspase activation was 0.54%. `C[C@H](CO)N1C[C@H](C)[C@H](CN(C)S(C)(=O)=O)Oc2ccc(NC(=O)CCCN(C)C)cc2C1=O` gave a caspase activation of 0.894%. With `CCc1nnc(NC(=O)c2cc(S(=O)(=O)N3CCc4ccccc43)cn2C)s1` the caspase activation was 1.26%. `Cc1sc2nc3n(c(=O)c2c1C)N=C(c1ccc(F)cc1)CS3` showed a caspase activation of -1.09%. In the case of `Cc1ccc(NC(N)=O)cc1`, the caspase activation was -0.167%. With `CCc1ccccc1NC(=O)c1ccc2snnc2c1` the caspase activation was 0.441%. Work on `CC(C)(C)c1ccc(Cn2c(=N)n(CC(=O)O)c3ccccc32)cc1` yielded a caspase activation of -0.508%. With `C[C@H]1O[C@@H](O[C@H]2[C@@H](O)C[C@H](O[C@H]3[C@@H](O)C[C@H](O[C@H]4CC[C@]5(C)C6C[C@@H](O)[C@]7(C)[C@@H](C8=CC(=O)OC8)CC[C@]7(O)C6CC[C@@H]5C4)O[C@@H]3C)O[C@@H]2C)C[C@H](O)[C@@H]1O` (stereo partly drawn) the caspase activation was 0.786%.
